# In the library only some 12% were active in any assay of this set; here they are far more common.
# Sfp inh: inhibitors of Bacillus subtilis Sfp phosphopantetheinyl transferase; Q9F4F7; Biochemical Sfp PPTase activity, qHTS; Potency, µM, inactives show largest response in the series, negative = inhibition, most hits filed as inhibitors; 310,000 tested, 3.5% active; AID 1490;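 further: the enzyme is Sfp with the accession as filed and its product quenches rhodamine fluorescence; 0% = enzyme reaction without inhibitor and -100% = no enzyme wells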
#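 After 15 min at room temperature with compound, 15 nM Sfp received 5 uM rhodamine-CoA plus 12.5 uM BHQ-2-ybbR (50 mM Hepes pH 7.6, 10 mM MgCl2). Rate came from the fluorescence difference over 30 min, ex 525/em 598 nm.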
# HP1b chromo inh: inhibitors of HP1-beta chromodomain binding to methylated histone tails. P83916. AlphaScreen HP1-beta / biotin-H3K9me3 peptide binding. Potency, µM (doses to about 114 µM), without a hit: at the top dose activity change, negative = inhibition, most hits filed as inhibitors. 390,000 tested, 0.56% active. AID 540317; further: nearly all actives have a fitted effect of over 70% in size
# Target sequence (P83916 whole entry, looked up): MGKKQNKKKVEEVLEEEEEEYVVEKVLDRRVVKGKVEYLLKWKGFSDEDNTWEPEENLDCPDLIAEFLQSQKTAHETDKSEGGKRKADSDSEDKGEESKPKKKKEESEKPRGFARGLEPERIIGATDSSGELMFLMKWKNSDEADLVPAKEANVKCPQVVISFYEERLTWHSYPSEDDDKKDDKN
#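 Compound inhibition of the preformed complex between 50 nM HP1-beta and 50 nM biotinylated H3K9me3 peptide was read by AlphaScreen. Buffer was PBS pH 7.4 with 0.01% Tween-20. Incubations ran 30 min at room temperature, with 10 ug/mL donor/acceptor beads.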
# G9a block: blocks human histone lysine methyltransferase G9a. Potency, µM (titrated, usually from 102 µM), without a hit: at the top dose activity, negative = inhibition, most hits filed as inhibitors. G9a H3K9 monomethylation, AlphaScreen, 2 h. Q96KQ7. 350,000 tested, 8.8% active. AID 504332; further: on the % scale 0 is the no-effect control and ±100 the full control effect; nearly all actives have a fitted effect of over 75% in size
# Target sequence (Q96KQ7 913-1193 limits assumed): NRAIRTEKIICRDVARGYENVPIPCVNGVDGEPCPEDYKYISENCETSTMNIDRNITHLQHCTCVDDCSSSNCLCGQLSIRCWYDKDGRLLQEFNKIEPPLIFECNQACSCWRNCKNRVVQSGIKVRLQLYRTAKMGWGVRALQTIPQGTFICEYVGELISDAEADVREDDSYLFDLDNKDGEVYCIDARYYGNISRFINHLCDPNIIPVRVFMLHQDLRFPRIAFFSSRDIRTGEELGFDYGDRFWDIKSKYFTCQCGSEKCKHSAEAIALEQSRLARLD
#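 Signal arises when biotinylated H3K9 peptide, once monomethylated, bridges streptavidin donor and antibody-captured acceptor beads. Enzyme at 20 nM was preincubated 15 min with test compounds; peptide 500 nM and SAM 20 uM then reacted for 2 h.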
# TDP1 inh: TDP1 (human) enzyme inhibition | Q9NUW8 | recombinant TDP1, AlphaScreen DNA substrate cleavage | Potency, µM (top dose mostly 130 µM), for inactives: at the highest dose activity change, negative = inhibition, most hits filed as inhibitors | 350,000 tested, 0.28% active | AID 485290; further: on the % scale 0 is the no-effect control and ±100 the full control effect; nearly all actives have a fitted effect of over 40% in size
#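 Here, a 5' biotin and 3' phosphotyrosine-FITC DNA oligonucleotide reports Tdp1 activity: intact substrate bridges AlphaScreen beads, while cleavage leaves a 3' phosphate and drops signal. All incubations at room temperature.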
# JMJD2A Tudor: inhibitors of human JMJD2A Tudor domain; O75164; AlphaScreen JMJD2A-Tudor / H3K4me3 peptide binding; Potency, µM (top dose mostly 114 µM), without a hit: at the top dose activity change, negative = inhibition, most hits filed as inhibitors; 390,000 tested, 4.4% active; AID 504339; further: on the % scale 0 is the no-effect control and ±100 the full control effect; nearly all actives have a fitted effect of over 50% in size
# BAZ2B inh: inhibitors of human BAZ2B bromodomain; Q9UIF8; AlphaScreen BAZ2B-H3K14Ac peptide displacement; Potency, µM (doses to about 114 µM), for inactives: at the top dose activity change, negative = inhibition, actives largely listed as inhibitors; 360,000 tested, 4.4% active; further: on the % scale 0 is the no-effect control and ±100 the full control effect; nearly all actives have a fitted effect of over 60% in size
#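 Protein-peptide AlphaScreen: BAZ2B 50 nM, b-H3K14Ac 50 nM, 1x PBS pH 7.4 + 0.01% Tween-20. Preincubation 30 min RT; cpd 30 min RT (top 110 uM); beads 20 min RT, light-protected.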
# Active calls of the source: *; ? = inconclusive; nt = not tested or not shown; [ ] = dose if it differs, or a comment. The call rests on the fitted dose curve; in most records, active means well fitted curve in the direction sought with a large enough effect; inconclusive means small, poorly fitted or top-dose-only effect, or another doubt; inactive means no such curve, though single readings can be large; an effect the other way counts as inactive or inconclusive. Potency means the concentration at half of the fitted maximal effect.
SMILES,Sfp inh,HP1b chromo inh,G9a block,TDP1 inh,JMJD2A Tudor,BAZ2B inh
Cc1ccc(C)n1-c1ccc(C(=O)N/N=C/c2ccncc2)cc1,10%,?,-21%,0%,79µM*,nt
O=C(NCc1ccco1)c1cccc2c1C(=O)c1ccc(/C=C/c3ccccc3)cc1S2(=O)=O,nt,?,nt,32µM*,40µM*,nt
Cc1ccc(Cl)cc1N1CCN(C(=O)c2cnc(N3CCOCC3)c3ccccc23)CC1,nt,6%[57 µM],10%[59 µM],3%,-25%,-18%
CC(=O)Nc1ccc(NC(=S)NC(=O)/C=C/c2ccco2)cc1,-28%,7%,2%[0.501 µM],nt,?,?
O=C(NCCN1CCOCC1)NC1(C(F)(F)F)Oc2ccc(Cl)cc2O1 (centres undefined),-34%,34%,10µM*,2%,40µM*,2%
Cc1ccc(C(=O)Nn2c(C)nc3ccccc3c2=O)cc1C,9%,41%,-3%,nt,-15%,4%
COc1ccccc1/C=C1/C(=O)N(c2ccc([N+](=O)[O-])cc2)N=C1C,18%,-2%,?,nt,?,-36%
CCn1c(CCNC(=O)c2ccccc2Cl)n[nH]c1=S,6%,33%,nt,nt,40µM*,4%
Cc1nn(Cc2ccc(C(=O)N3CCCC3)o2)c(C)c1[N+](=O)[O-],-2%,46%,nt,4%,1%,-14%
COc1ccc(OC)c(-c2csc(NC(=O)COC(=O)C3(C)CC3(Cl)Cl)n2)c1 (centres undefined),nt,21%,?,3%,-34%,-28%
CC(C)Sc1ccccc1C(=O)Nc1ccc2c(c1)n(C)c(=O)n2C,-7%,5%,6.3µM*,nt,-2%,56µM*
Cc1ccc(-c2noc(CCC(=O)NCc3ccco3)n2)cc1,56µM*,11%,?,6%,-15%,?
CC(=O)c1cc(-c2ccc(F)cc2)n(CC(=O)Nc2cc(C)cc(C)c2)c1C,nt,2%,-1%[59 µM],5%,-6%,4%
Cc1ccc(/C=C2/C(=N)N3N=C(CC(=O)N4CCCC4)SC3=NC2=O)o1,-5%,5%[57 µM],32µM*,-1%,-7%,-23%
CCn1c(O)c(C=Nc2ccccc2)oc1=S,?,-19%,28µM*,1%,-21%,8%
CCOP(=O)(OCC)C(Nc1cccc([N+](=O)[O-])c1)c1ccccc1 (centres undefined),8%,-6%,13%,4%,-10%,-12%
COc1ccc(CNc2ccc3c(c2)ncn3-c2ccccc2OC)cc1,-15%,?,?,12%,28µM*,40µM*
COc1cnc(-c2ccccn2)nc1Oc1ccc(Cl)cc1,2%,13%,nt,10%,-31%,32µM*
O=C(Nc1ccc2c(c1)OCO2)c1ccccc1SCC(=O)N1CCCC1,-2%,26%,-12%[12.7 µM],4%,-5%,13%
COCCSc1ccccc1C(=O)Nc1ccc(Cl)cc1,?,20%,7.1µM*,5%,?,?
Cc1oc(C(=O)O)cc1COc1cccc2ccccc12,15%,-3%,?,nt,-24%,-31%
CC(C)C[C@@H](CN)NC(=O)c1nc[nH]c1C(=O)N[C@@H](CC(C)C)C(=O)CNC[C@H](C)NC(=O)c1nc[nH]c1C(=O)N[C@@H](CC(=O)O)C(=O)O,nt,54%,nt,nt,79µM*,nt
O=C1CSC(=S)N1/N=C/c1c(F)cccc1F,?,-39%,50µM*,1%[0.0935 µM],?,-20%
CCN(CC)CCN(C(=O)c1cccc(N2C(=O)CCC2=O)c1)c1nc2cc3c(cc2s1)OCO3,-6%,26%,50µM*,-1%,-19%,nt
O=c1c(-c2cc(F)cc(F)c2)nc2cnc(N3CCOCC3)nc2n1Cc1ccc(F)cc1,27%,nt,6%[0.501 µM],nt,nt,nt
CCc1ccc(NC(=O)c2cnn3c(C)cc(C)nc23)cc1,nt,nt,nt,nt,-9%,nt

# From PubChem BioAssay
